Reference: paper PMC9838217, “Structure of SALL4 zinc finger domain reveals link between AT-rich DNA binding and Okihiro syndrome”
Residue numbers refer to the chain shown, from its start.

Legend:
Assay in all cases: HT-SELEX; high values mean tight binding
Settings in all cases: protein: recombinant; vector His6-GST; dsDNA, one strand shown
SALL4 ZFC4 WT (HT-SELEX) = target: T1, SALL4 ZFC4 WT (HT-SELEX) (Mus musculus, UniProt Q8BX22 870-940)
T1 sequence: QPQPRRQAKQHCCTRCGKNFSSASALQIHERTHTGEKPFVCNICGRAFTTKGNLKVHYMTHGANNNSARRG
Procedure, shortened: (§1)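 Recombinant mouse SALL4 zinc finger cluster 4 (residues 870–940, 1 µg), purified, was mixed with library DNA (1.5 µg in the first cycle, 200 ng thereafter) in 100 µl of buffer containing 10 mM Tris–HCl pH 7.5, 50 mM NaCl, poly(dI-dC) and DTT, and left for 10 min at room temperature. Complexes were captured on Ni2+ beads, washed, amplified by PCR and reselected for up to 6 cycles in triplicate, after which MiSeq sequencing and a 6-mer scan followed. Binding signal is the read fraction of each canonical k-mer, given as fold change relative to the starting random library.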

[1] = target: T2, SALL4 ZFC4 R900W (HT-SELEX) (Mus musculus, UniProt Q8BX22 870-940, R900W)
T2 sequence: T1 sequence with R31W
Procedure, shortened: as §1

[2] = target: T3, SALL4 ZFC4 G921D (HT-SELEX) (Mus musculus, UniProt Q8BX22 870-940, G921D)
T3 sequence: T1 sequence with G52D
Procedure, shortened: as §1

| Sequence | binding signal (SALL4 ZFC4 WT (HT-SELEX)) | binding signal [1] | binding signal [2] |
| --- | --- | --- | --- |
| CCGTTC | 0.364 ± 0.0226 fold-change vs cycle 0 | 0.435 ± 0.0276 fold-change vs cycle 0 | 0.511 ± 0.0586 fold-change vs cycle 0 |
| AGATGG | 0.853 ± 0.0339 fold-change vs cycle 0 | 0.933 ± 0.00507 fold-change vs cycle 0 | 0.962 ± 0.0157 fold-change vs cycle 0 |
| ATTATG | 2.78 ± 0.17 fold-change vs cycle 0 | 1.94 ± 0.0249 fold-change vs cycle 0 | 1.74 ± 0.121 fold-change vs cycle 0 |
| CAGCTA | 0.637 ± 0.0596 fold-change vs cycle 0 | 0.727 ± 0.0267 fold-change vs cycle 0 | 0.82 ± 0.0545 fold-change vs cycle 0 |
| ATCTTA | 2.21 ± 0.106 fold-change vs cycle 0 | 2.19 ± 0.133 fold-change vs cycle 0 | 1.92 ± 0.224 fold-change vs cycle 0 |
| ACGGAC | 0.337 ± 0.0313 fold-change vs cycle 0 | 0.425 ± 0.0312 fold-change vs cycle 0 | 0.526 ± 0.0575 fold-change vs cycle 0 |
| GTTGGA | 0.713 ± 0.0283 fold-change vs cycle 0 | 0.83 ± 0.0624 fold-change vs cycle 0 | 0.883 ± 0.0383 fold-change vs cycle 0 |
| AGATAA | 2.16 ± 0.129 fold-change vs cycle 0 | 2.17 ± 0.195 fold-change vs cycle 0 | 1.87 ± 0.206 fold-change vs cycle 0 |
| AAAAAC | 1.45 ± 0.0971 fold-change vs cycle 0 | 1.49 ± 0.0832 fold-change vs cycle 0 | 1.42 ± 0.0693 fold-change vs cycle 0 |
| CAACGA | 0.626 ± 0.036 fold-change vs cycle 0 | 0.7439 ± 0.00396 fold-change vs cycle 0 | 0.81 ± 0.0225 fold-change vs cycle 0 |
| CGATGA | 0.734 ± 0.0173 fold-change vs cycle 0 | 0.797 ± 0.0326 fold-change vs cycle 0 | 0.875 ± 0.0214 fold-change vs cycle 0 |
| ACGACC | 0.308 ± 0.026 fold-change vs cycle 0 | 0.378 ± 0.0333 fold-change vs cycle 0 | 0.508 ± 0.0872 fold-change vs cycle 0 |
| GAAATA | 2.68 ± 0.193 fold-change vs cycle 0 | 1.89 ± 0.115 fold-change vs cycle 0 | 1.72 ± 0.124 fold-change vs cycle 0 |
| CCATTC | 0.803 ± 0.0377 fold-change vs cycle 0 | 0.923 ± 0.0207 fold-change vs cycle 0 | 0.938 ± 0.0225 fold-change vs cycle 0 |
| CATTTA | 1.86 ± 0.0709 fold-change vs cycle 0 | 1.83 ± 0.108 fold-change vs cycle 0 | 1.69 ± 0.163 fold-change vs cycle 0 |
| CACGAA | 0.608 ± 0.0441 fold-change vs cycle 0 | 0.706 ± 0.0334 fold-change vs cycle 0 | 0.781 ± 0.0236 fold-change vs cycle 0 |
| CATTTC | 1.25 ± 0.0444 fold-change vs cycle 0 | 1.26 ± 0.0656 fold-change vs cycle 0 | 1.23 ± 0.0622 fold-change vs cycle 0 |
| CAGCAC | 0.3 ± 0.0076 fold-change vs cycle 0 | 0.335 ± 0.0156 fold-change vs cycle 0 | 0.476 ± 0.0603 fold-change vs cycle 0 |
| AAGTCA | 1.3 ± 0.0493 fold-change vs cycle 0 | 1.46 ± 0.0531 fold-change vs cycle 0 | 1.35 ± 0.0928 fold-change vs cycle 0 |
| ACCGTA | 0.728 ± 0.0197 fold-change vs cycle 0 | 0.818 ± 0.0316 fold-change vs cycle 0 | 0.868 ± 0.0103 fold-change vs cycle 0 |

| Sequence | binding signal (SALL4 ZFC4 WT (HT-SELEX)) | binding signal [1] | binding signal [2] |
| --- | --- | --- | --- |
| CGATAC | 0.695 ± 0.052 fold-change vs cycle 0 | 0.793 ± 0.033 fold-change vs cycle 0 | 0.902 ± 0.0425 fold-change vs cycle 0 |
| ATGCTA | 1.28 ± 0.0551 fold-change vs cycle 0 | 1.34 ± 0.0761 fold-change vs cycle 0 | 1.31 ± 0.0688 fold-change vs cycle 0 |
| GGGTGA | 0.483 ± 0.00743 fold-change vs cycle 0 | 0.541 ± 0.0302 fold-change vs cycle 0 | 0.632 ± 0.0295 fold-change vs cycle 0 |
| CTTGTA | 1.27 ± 0.0539 fold-change vs cycle 0 | 1.44 ± 0.0511 fold-change vs cycle 0 | 1.33 ± 0.0845 fold-change vs cycle 0 |
| AGTTTA | 1.89 ± 0.117 fold-change vs cycle 0 | 1.94 ± 0.143 fold-change vs cycle 0 | 1.72 ± 0.194 fold-change vs cycle 0 |
| ATTTTC | 1.99 ± 0.115 fold-change vs cycle 0 | 1.68 ± 0.0202 fold-change vs cycle 0 | 1.56 ± 0.0749 fold-change vs cycle 0 |
| GCAATA | 1.12 ± 0.0362 fold-change vs cycle 0 | 1.04 ± 0.028 fold-change vs cycle 0 | 1.11 ± 0.028 fold-change vs cycle 0 |
| ATTCTA | 2.06 ± 0.0756 fold-change vs cycle 0 | 2.07 ± 0.113 fold-change vs cycle 0 | 1.81 ± 0.213 fold-change vs cycle 0 |
| GTCGTA | 0.571 ± 0.0216 fold-change vs cycle 0 | 0.663 ± 0.0204 fold-change vs cycle 0 | 0.752 ± 0.0439 fold-change vs cycle 0 |
| CAAGTC | 0.742 ± 0.0124 fold-change vs cycle 0 | 0.878 ± 0.025 fold-change vs cycle 0 | 0.942 ± 0.0196 fold-change vs cycle 0 |
| AAGCAG | 0.683 ± 0.026 fold-change vs cycle 0 | 0.821 ± 0.0507 fold-change vs cycle 0 | 0.85 ± 0.0183 fold-change vs cycle 0 |
| AACCCC | 0.459 ± 0.0283 fold-change vs cycle 0 | 0.547 ± 0.00959 fold-change vs cycle 0 | 0.617 ± 0.0497 fold-change vs cycle 0 |
| AACTGT | 1.31 ± 0.0453 fold-change vs cycle 0 | 1.39 ± 0.0174 fold-change vs cycle 0 | 1.34 ± 0.0563 fold-change vs cycle 0 |
| CACTAA | 1.22 ± 0.0467 fold-change vs cycle 0 | 1.38 ± 0.0225 fold-change vs cycle 0 | 1.29 ± 0.0518 fold-change vs cycle 0 |
| CATGTC | 0.763 ± 0.0529 fold-change vs cycle 0 | 0.908 ± 0.0423 fold-change vs cycle 0 | 0.939 ± 0.0158 fold-change vs cycle 0 |
| ACACAG | 0.726 ± 0.03 fold-change vs cycle 0 | 0.835 ± 0.00993 fold-change vs cycle 0 | 0.877 ± 0.04 fold-change vs cycle 0 |
| ACGTTA | 1.26 ± 0.034 fold-change vs cycle 0 | 1.37 ± 0.0435 fold-change vs cycle 0 | 1.29 ± 0.0362 fold-change vs cycle 0 |
| ACCGAG | 0.423 ± 0.0215 fold-change vs cycle 0 | 0.496 ± 0.0188 fold-change vs cycle 0 | 0.586 ± 0.0556 fold-change vs cycle 0 |
| ACGTAG | 0.7133 ± 0.00555 fold-change vs cycle 0 | 0.792 ± 0.0458 fold-change vs cycle 0 | 0.864 ± 0.0314 fold-change vs cycle 0 |
| TCACAA | 1.2 ± 0.0727 fold-change vs cycle 0 | 1.32 ± 0.0623 fold-change vs cycle 0 | 1.29 ± 0.11 fold-change vs cycle 0 |

| Sequence | binding signal (SALL4 ZFC4 WT (HT-SELEX)) | binding signal [1] | binding signal [2] |
| --- | --- | --- | --- |
| CTAATA | 2.24 ± 0.127 fold-change vs cycle 0 | 2.01 ± 0.099 fold-change vs cycle 0 | 1.81 ± 0.144 fold-change vs cycle 0 |
| ACCACT | 0.783 ± 0.0402 fold-change vs cycle 0 | 0.885 ± 0.0293 fold-change vs cycle 0 | 0.93 ± 0.0313 fold-change vs cycle 0 |
| CGCTTA | 0.535 ± 0.019 fold-change vs cycle 0 | 0.58 ± 0.0258 fold-change vs cycle 0 | 0.684 ± 0.061 fold-change vs cycle 0 |
| ATCAGA | 1.37 ± 0.0717 fold-change vs cycle 0 | 1.43 ± 0.0639 fold-change vs cycle 0 | 1.38 ± 0.109 fold-change vs cycle 0 |
| AATGAC | 1.18 ± 0.09 fold-change vs cycle 0 | 1.36 ± 0.06 fold-change vs cycle 0 | 1.3 ± 0.105 fold-change vs cycle 0 |
| CCTGAA | 0.792 ± 0.0306 fold-change vs cycle 0 | 0.933 ± 0.0447 fold-change vs cycle 0 | 0.951 ± 0.0276 fold-change vs cycle 0 |
| GTAAAA | 1.69 ± 0.0918 fold-change vs cycle 0 | 1.73 ± 0.0898 fold-change vs cycle 0 | 1.53 ± 0.125 fold-change vs cycle 0 |
| GCTCAC | 0.361 ± 0.0205 fold-change vs cycle 0 | 0.415 ± 0.0136 fold-change vs cycle 0 | 0.554 ± 0.021 fold-change vs cycle 0 |
| AATCTG | 1.22 ± 0.0563 fold-change vs cycle 0 | 1.28 ± 0.0883 fold-change vs cycle 0 | 1.25 ± 0.0941 fold-change vs cycle 0 |
| AAGGAC | 0.805 ± 0.0174 fold-change vs cycle 0 | 0.941 ± 0.0375 fold-change vs cycle 0 | 0.9757 ± 0.00429 fold-change vs cycle 0 |
| GTAAAC | 1.27 ± 0.0422 fold-change vs cycle 0 | 1.39 ± 0.0625 fold-change vs cycle 0 | 1.32 ± 0.0873 fold-change vs cycle 0 |
| CATCTA | 1.33 ± 0.0229 fold-change vs cycle 0 | 1.41 ± 0.0368 fold-change vs cycle 0 | 1.38 ± 0.068 fold-change vs cycle 0 |
| AGTATC | 1.37 ± 0.0932 fold-change vs cycle 0 | 1.48 ± 0.12 fold-change vs cycle 0 | 1.44 ± 0.125 fold-change vs cycle 0 |
| TACAGA | 1.3 ± 0.0338 fold-change vs cycle 0 | 1.38 ± 0.0448 fold-change vs cycle 0 | 1.33 ± 0.0789 fold-change vs cycle 0 |
| ACTCGG | 0.394 ± 0.0337 fold-change vs cycle 0 | 0.467 ± 0.0183 fold-change vs cycle 0 | 0.588 ± 0.0373 fold-change vs cycle 0 |
| AATTCA | 2.33 ± 0.187 fold-change vs cycle 0 | 1.93 ± 0.125 fold-change vs cycle 0 | 1.77 ± 0.161 fold-change vs cycle 0 |
| GAAGTC | 0.797 ± 0.0523 fold-change vs cycle 0 | 0.906 ± 0.0176 fold-change vs cycle 0 | 0.953 ± 0.00992 fold-change vs cycle 0 |
| CGTAAG | 0.774 ± 0.0532 fold-change vs cycle 0 | 0.862 ± 0.0372 fold-change vs cycle 0 | 0.905 ± 0.0422 fold-change vs cycle 0 |
| ACAAGC | 0.616 ± 0.0453 fold-change vs cycle 0 | 0.707 ± 0.0111 fold-change vs cycle 0 | 0.798 ± 0.0212 fold-change vs cycle 0 |
| ATCTTC | 1.42 ± 0.0263 fold-change vs cycle 0 | 1.58 ± 0.0645 fold-change vs cycle 0 | 1.46 ± 0.104 fold-change vs cycle 0 |
